Laboratory results taken from the supplement of paper PMC6897291.

Legend:
[1] = system: U-2932; test: growth inhibition by drug alone (1 - RLU/untreated control) (fraction); higher = stronger inhibition; settings: 177Lu-lilotomab satetraxetan 0 ug/ml
In short: (§1)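 A radiolabelled anti-CD37 antibody conjugate (~600 MBq/mg) was applied for 18 h at 0.5 µg/ml to RIVA and 1 µg/ml to U-2932 cells, with untreated cells run alongside. All cells were washed and seeded at 3,000 cells/well onto library-printed plates at 10/100 nM (RIVA) or 10/1,000 nM (U-2932). Growth inhibition was based on RealTime-Glo luminescence compared with untreated no-drug wells. Daily reads began on day 3 after 1 h at 37°C, with each value being 1 − RLU/mean of the 48 such wells on that plate.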

[2] = system: RIVA; test: as above; settings: 177Lu-lilotomab satetraxetan 0 ug/ml
In short: as §1

[3] = system: U-2932; test: growth inhibition by drug plus 177Lu-lilotomab satetraxetan (1 - RLU/untreated control) (fraction); higher = stronger inhibition; settings: 177Lu-lilotomab satetraxetan 1 ug/ml
In short: as §1

[4] = system: RIVA; test: as above; settings: 177Lu-lilotomab satetraxetan 0.5 ug/ml
In short: as §1

Structure (SMILES) | growth inhibition by drug alone ([1]; 10 nM, time (day): 3) | growth inhibition by drug alone ([1]; 10 nM, time (day): 4) | growth inhibition by drug alone ([1]; 10 nM, time (day): 5) | growth inhibition by drug alone ([1]; 10 nM, time (day): 6) | growth inhibition by drug alone ([1]; 1000 nM, time (day): 3) | growth inhibition by drug alone ([1]; 1000 nM, time (day): 4) | growth inhibition by drug alone ([1]; 1000 nM, time (day): 5) | growth inhibition by drug alone ([1]; 1000 nM, time (day): 6) | growth inhibition by drug alone ([2]; 10 nM, time (day): 3) | growth inhibition by drug alone ([2]; 10 nM, time (day): 4) | growth inhibition by drug alone ([2]; 10 nM, time (day): 5) | growth inhibition by drug alone ([2]; 10 nM, time (day): 6) | growth inhibition by drug alone ([2]; 100 nM, time (day): 3) | growth inhibition by drug alone ([2]; 100 nM, time (day): 4) | growth inhibition by drug alone ([2]; 100 nM, time (day): 5) | growth inhibition by drug alone ([2]; 100 nM, time (day): 6) | growth inhibition by drug plus 177Lu-lilotomab satetraxetan ([3]; 10 nM, time (day): 3) | growth inhibition by drug plus 177Lu-lilotomab satetraxetan ([3]; 10 nM, time (day): 4) | growth inhibition by drug plus 177Lu-lilotomab satetraxetan ([3]; 10 nM, time (day): 5) | growth inhibition by drug plus 177Lu-lilotomab satetraxetan ([3]; 10 nM, time (day): 6) | growth inhibition by drug plus 177Lu-lilotomab satetraxetan ([3]; 1000 nM, time (day): 3) | growth inhibition by drug plus 177Lu-lilotomab satetraxetan ([3]; 1000 nM, time (day): 4) | growth inhibition by drug plus 177Lu-lilotomab satetraxetan ([3]; 1000 nM, time (day): 5) | growth inhibition by drug plus 177Lu-lilotomab satetraxetan ([3]; 1000 nM, time (day): 6) | growth inhibition by drug plus 177Lu-lilotomab satetraxetan ([4]; 10 nM, time (day): 3) | growth inhibition by drug plus 177Lu-lilotomab satetraxetan ([4]; 10 nM, time (day): 4) | growth inhibition by drug plus 177Lu-lilotomab satetraxetan ([4]; 10 nM, time (day): 5) | growth inhibition by drug plus 177Lu-lilotomab satetraxetan ([4]; 10 nM, time (day): 6) | growth inhibition by drug plus 177Lu-lilotomab satetraxetan ([4]; 100 nM, time (day): 3) | growth inhibition by drug plus 177Lu-lilotomab satetraxetan ([4]; 100 nM, time (day): 4) | growth inhibition by drug plus 177Lu-lilotomab satetraxetan ([4]; 100 nM, time (day): 5) | growth inhibition by drug plus 177Lu-lilotomab satetraxetan ([4]; 100 nM, time (day): 6)
Cc1ccc(NC(=O)c2cccc(C(C)(C)C#N)c2)cc1Nc1ccc2ncn(C)c(=O)c2c1 | 0.0487 | 0.00122 | -0.0179 | -0.0294 | 0.157 | 0.159 | 0.087 | 0.137 | -0.0415 | -0.0437 | -0.0355 | -0.0473 | -0.346 | -0.245 | -0.279 | -0.339 | 0.00759 | 0.0624 | 0.11 | 0.17 | 0.173 | 0.189 | 0.164 | 0.263 | 0.556 | 0.622 | 0.643 | 0.651 | 0.432 | 0.547 | 0.564 | 0.563
CC(C)[C@H](C(=O)Nc1ccc(C(=O)NO)cc1)c1ccccc1 | 0.0244 | 0.00418 | -0.0183 | -0.000531 | 0.96 | 0.964 | 0.973 | 0.98 | -0.0258 | -0.0463 | -0.0451 | -0.103 | 0.935 | 0.907 | 0.897 | 0.884 | 0.037 | 0.0315 | 0.0282 | 0.152 | 0.961 | 0.969 | 0.978 | 0.985 | 0.524 | 0.584 | 0.602 | 0.599 | 0.939 | 0.934 | 0.937 | 0.94
Nc1nc(Cl)nc2c1ncn2[C@H]1C[C@H](O)[C@@H](CO)O1 [Cladribine] | -0.0123 | -0.0135 | -0.0163 | 0.0971 | 0.943 | 0.966 | 0.98 | 0.987 | 0.0585 | 0.0126 | 0.00678 | 0.0233 | -0.00435 | 0.239 | 0.319 | 0.387 | 0.0179 | 0.0736 | 0.11 | 0.212 | 0.942 | 0.971 | 0.983 | 0.989 | 0.528 | 0.571 | 0.602 | 0.611 | 0.683 | 0.807 | 0.843 | 0.878
Nc1ccc(-c2ccc3ncc4ccc(=O)n(-c5cccc(C(F)(F)F)c5)c4c3c2)cn1 [Torin 2] | 0.465 | 0.318 | 0.24 | 0.244 | 0.937 | 0.963 | 0.974 | 0.981 | 0.402 | 0.267 | 0.158 | -0.141 | 0.769 | 0.804 | 0.808 | 0.781 | 0.305 | 0.238 | 0.247 | 0.312 | 0.953 | 0.97 | 0.98 | 0.986 | 0.613 | 0.549 | 0.527 | 0.515 | 0.838 | 0.874 | 0.881 | 0.887
Cn1cc(-c2ccc3nnc(C(F)(F)c4ccc5ncccc5c4)n3n2)cn1 | -0.0908 | -0.108 | -0.0614 | -0.0112 | -0.151 | -0.112 | -0.0976 | 0.0327 | -0.216 | -0.252 | -0.259 | -0.266 | -0.157 | -0.252 | -0.203 | -0.226 | -0.0849 | -0.0323 | 0.0158 | 0.0612 | -0.131 | -0.0707 | -0.0177 | 0.142 | 0.285 | 0.449 | 0.457 | 0.453 | 0.342 | 0.401 | 0.428 | 0.429
C[C@@H](O[C@H]1OCCN(Cc2n[nH]c(=O)[nH]2)[C@H]1c1ccc(F)cc1)c1cc(C(F)(F)F)cc(C(F)(F)F)c1 [Aprepitant (MK-0869)] | -0.0806 | -0.0554 | -0.0486 | 0.0358 | -0.0765 | -0.0282 | -0.0265 | -0.0573 | -0.223 | -0.258 | -0.291 | -0.358 | -0.233 | -0.342 | -0.277 | -0.366 | -0.142 | -0.123 | -0.143 | -0.121 | -0.075 | 0.0386 | 0.0779 | 0.19 | 0.306 | 0.465 | 0.481 | 0.488 | 0.319 | 0.43 | 0.441 | 0.419
